The test is described as follows: NCI Yeast Anticancer Drug Screen. Data for the sgs1 strain (AID 173).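 Also: 0% = growth of vehicle-only control cultures.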 As to conditions: S. cerevisiae sgs1 mutant, stronger effect = higher value. The method, then: Growth inhibition of yeast strains with defined genetic alterations is measured as a screen for potential anti-cancer activity. Selected strains with alterations in DNA damage repair or cell cycle control were exposed to compounds and growth inhibition was measured relative to vehicle treated controls. The strain used in this assay is sgs1

Experimental findings from PubChem BioAssay (NCI) are described below.

Compounds without any hit were thinned out: in the full panel of roughly 79,000, 15% have a hit. Unmarked numbers belong to inactive results. Calls of active or inactive are those of the source. Rule as the data show it: active = growth inhibition above about 70%; inactive = the rest.

`NC(CS)C(=O)NCCNc1ccc(NCCNC(=O)C(N)CS)c2c1C(=O)c1c(O)ccc(O)c1C2=O` (stereo not given): the growth inhibition by setting is: (at 1.2 µM) -23%; (at 3.7 µM) -36%; (at 11.0 µM) -27%; (at 33.0 µM) 84% (active); (at 100.0 µM) 63%.

For `OC(CC(O)(C(F)(F)F)C(F)(F)F)c1ccc(C(O)CC(O)(C(F)(F)F)C(F)(F)F)cc1` (stereo not given), the growth inhibition runs as follows: (at 1.2 µM) 26%; (at 3.7 µM) 26%; (at 11.0 µM) 87% (active); (at 33.0 µM) 99% (active); (at 100.0 µM) 99% (active).

On to `CC(C)[Si]1(C(C)C)OCC2OC(n3cnc4c(N)ncnc43)C(N)C2O[Si](C(C)C)(C(C)C)O1` (stereo not given), for which the growth inhibition reads like this: (at 1.2 µM) 6%; (at 3.7 µM) 5%; (at 11.0 µM) 19%; (at 33.0 µM) 97% (active); (at 100.0 µM) 98% (active).

Regarding `S=C(NCc1ccccn1)N/N=C/c1ccccn1`, the growth inhibition (at 1.2 µM) was 99% (active); the growth inhibition (at 3.7 µM) was 98% (active); the growth inhibition (at 11.0 µM) was 98% (active); the growth inhibition (at 33.0 µM) was 99% (active); the growth inhibition (at 100.0 µM) is 99% (active).

Regarding `O=C1C2=C(c3ccccc31)C(c1ccccc1)N1C(=O)CSC1=N2` (stereo not given), the growth inhibition is -8% (at 1.2 µM); -14% (at 3.7 µM); 13% (at 11.0 µM); 41% (at 33.0 µM); 77% (active) (at 100.0 µM).

`CCc1c(Cl)c(C)c(Cl)c(O)c1Cl`: the growth inhibition (at 1.2 µM) is -4%; the growth inhibition (at 3.7 µM) was -13%; the growth inhibition (at 11.0 µM) is 14%; the growth inhibition (at 33.0 µM) is 96% (active); the growth inhibition (at 100.0 µM) was 99% (active).

Consider `c1ccc2c(c1)ccn2CCc1c[nH]c2ccccc12`, for which the growth inhibition is -38% (at 1.2 µM); -38% (at 3.7 µM); -20% (at 11.0 µM); 20% (at 33.0 µM); 95% (active) (at 100.0 µM).

Consider `COc1ccc(C(=O)/C=C\c2ccc(Cl)c(Cl)c2)cc1`, for which the growth inhibition (at 1.2 µM) is 10%; the growth inhibition (at 3.7 µM) is 5%; the growth inhibition (at 11.0 µM) was 11%; the growth inhibition (at 33.0 µM) is 44%; the growth inhibition (at 100.0 µM) is 67%.
